Assay outcomes: PubChem BioAssay, The Scripps Research Institute Molecular Screening Center
An excerpt weighted towards active compounds, which were near 3.5% of everything screened.
MITF primary – MITF inhibitors, primary screen, biochemical, AlphaScreen, human; Microphthalmia-associated transcription factor (Homo sapiens), O75030; AlphaScreen MITF homodimerization, bead proximity signal; inhibition, % at 2.6 µM; 650,000 compounds, 0.91% hits; AID 1259374, 2018; in the data active means inhibition above about 50%;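 further: 0% = vehicle wells with protein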
TEAD-YAP block – TEAD-YAP interaction inhibition, primary screen, TEAD-YAP interaction inhibitor project, luminescence, HEK-TIYL cells; TEAD-Gal4/YAP UAS-luciferase luminescence; inhibition, % at 9.12 µM; 640,000 compounds, 1.4% hits; AID 1259422, 2018; in the data active means inhibition above about 32%;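 further: 0% = median of test compound wells and 100% = reference inhibitor wells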
FBW7 activator – FBW7 E3 ligase activators, primary screen, biochemical, AlphaScreen, human | F-box/WD repeat-containing protein 7 (Homo sapiens), Q969H0 | AlphaScreen FBW7–phospho-cyclin E peptide binding, activator screen | normalized activity (activation), % at 26.1 µM | 650,000 compounds, 0.13% hits | AID 1259310, 2017; in the data active means normalized activity above about 1.9%;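 further: purified mutant Fbw7 with reduced substrate affinity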
GPR151 ag – activators of human GPR151, primary screen, cell-based, PathHunter beta-arrestin, luminescence; PathHunter beta-arrestin GPR151 cells; activation, % at 11.2 µM; 650,000 compounds, 1% hits; AID 1508602, 2020; in the data active means activation above about 4.9%;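 further: 0% = median of compound wells and 100% = cells with positive control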
Target sequence (Q8TDV0 whole entry, looked up): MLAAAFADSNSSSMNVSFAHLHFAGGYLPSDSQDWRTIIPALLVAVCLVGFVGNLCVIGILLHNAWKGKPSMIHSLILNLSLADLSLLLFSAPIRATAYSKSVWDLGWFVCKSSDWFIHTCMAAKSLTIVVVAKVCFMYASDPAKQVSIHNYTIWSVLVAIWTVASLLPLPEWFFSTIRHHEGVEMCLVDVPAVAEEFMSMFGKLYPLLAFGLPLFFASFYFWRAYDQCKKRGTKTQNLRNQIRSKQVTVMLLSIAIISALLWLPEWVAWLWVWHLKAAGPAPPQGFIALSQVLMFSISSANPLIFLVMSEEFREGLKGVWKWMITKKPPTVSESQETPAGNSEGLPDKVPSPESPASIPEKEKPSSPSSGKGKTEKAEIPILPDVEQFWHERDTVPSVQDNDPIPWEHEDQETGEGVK
GPR151 conf act – GPR151 activators, triplicate retest, confirmation, cell-based, PathHunter beta-arrestin, luminescence; shares compounds with GPR151 ag; GPR151 PathHunter beta-arrestin cells, 90 min; % of EA-reagent control over plate median; activation, % at 11.2 µM; 6,700 tested, under 10 active; AID 1508609, 2020;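 active means mean percent activation across replicates above the confirmation screen cutoff of 4.91%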
GPR119 ag – GPR119 activators in beta-arrestin cells, counter-screen for GPR151 activator project, cell-based, PathHunter beta-arrestin, luminescence, triplicate; activation, % at 11.2 µM; 6,700 compounds, 0.3% hits; 90 min; 0 = compound-well median, 100 = enzyme-acceptor control; shares compounds with GPR151 ag;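 active means mean percent activation in the counterscreen above 29.09%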;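 further: counterscreen on off-target GPR119 to flag nonselective hits from the GPR151 activator screen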
* marks the source's active call; other numbers are inactive results; . = no result shown; ! = a repeat was not active.

SMILES | MITF primary | TEAD-YAP block | FBW7 activator | GPR151 ag | GPR151 conf act | GPR119 ag
Cc1nn(C(=O)c2sc3ccccc3c2Cl)c(C)c1Sc1ccccc1[N+](=O)[O-] | -2 | -1 | 0 | -1 | . | .
Cc1nc(SCC(=O)Nc2cc(C)on2)c2c(-c3cccs3)csc2n1 | 6 | 1 | 0 | 1 | . | .
CCCN(CCC)S(=O)(=O)c1ccc(NC(=O)c2ccc(OCC)cc2)cc1 | 10 | 22 | 0 | 1 | . | .
CCOC(=O)c1c(-c2ccccc2)csc1NC(=O)c1ccccc1 | 20 | -2 | 0 | -1 | . | .
CCOC(=O)CSc1nc2ccc(NC(=O)CSCC(=O)Nc3ccccc3)cc2s1 | -2 | 2 | 0 | 4.9* | 0 | 6
CCSC(=N)N | -5 | 12 | 0 | 7.1*! | 0 | 4
CC1CN(C(=O)COC(=O)/C(C#N)=C/c2ccc(N(C)C)cc2)CC(C)O1 (stereo not given) | 17 | -14 | 0 | 0 | . | .
CCOC(=O)N1CCN(C(=O)CSc2ccc(-c3cccnc3)nn2)CC1 | 7 | 9 | 1 | 4.9* | 1 | 6
CC(=O)c1ccc(OC(C)C)c(CSC(=N)N)c1 | 13 | 6 | 1 | 6.5* | 0 | 2
COc1cc(C2NC(=O)NC(C)=C2C(C)=O)cc(Br)c1OCc1ccccc1 (stereo not given) | 19 | -8 | 0 | 5.7* | 2 | 10
CC(=O)NC(=O)NC(c1ccccc1)c1cccc(Cl)c1 (stereo not given) | -9 | -7 | 0 | 6.1* | 0 | -1
COc1ccc(C)cc1S(=O)(=O)N1CCC(C(=O)Nc2cccc(C(C)=O)c2)CC1 | -7 | 6 | 0 | 6.1* | 1 | 13
O=C(Nc1ccc(N2CCCC2)cc1)c1cc([N+](=O)[O-])ccc1N1CCOCC1 | 8 | -10 | 0 | 2 | . | .
O=C(NCCO)/C(=C\c1cccc([N+](=O)[O-])c1)NC(=O)c1ccccc1 | 17 | 3 | 0 | 12* | -1 | -10
CN(Cc1cn(-c2ccccc2)nc1-c1ccc(Cl)cc1)C(=O)CCC(=O)O | 18 | -10 | 1 | 5.6* | -1 | -6
CCOC(=O)CCN(Cc1ccccc1F)S(=O)(=O)c1ccc(Br)cc1 | 15 | -8 | 0 | -1 | . | .
COC1CCN(c2ncn(-c3ccc(Nc4nccc(-c5cc(F)cc(N(C)C)c5)n4)cc3)n2)CC1 | 5 | 16 | 0 | 1 | . | .
COc1cccc(CNC(=O)c2ccc(CNc3c(N4CCOCC4)c(=O)c3=O)cc2)c1 | 1 | -12 | 0 | 8.6* | -1 | -6
Cc1cc(C)c(NC(=O)c2cc([N+](=O)[O-])ccc2N2CCOCC2)c(C)c1 | -4 | 2 | 0 | 0 | . | .
Cc1cccc(NC(=O)c2ccc(N3CCCCC3)c([N+](=O)[O-])c2)c1 | 20 | -58 | 0 | -1 | . | .
COc1ccc(NC(=O)C(=O)NCCN2CCN(C(=O)c3c(F)cccc3F)CC2)cc1 | 11 | 4 | 0 | 5.8* | 0 | 12
CC(=O)NC(NC(=O)c1ccc(Cl)cc1)C(Cl)Cl (stereo not given) | 12 | 11 | 1 | 6.9* | 0 | 8
COc1ccc(C(=O)OCc2nnc(-c3cc(OC)c(OC)c(OC)c3)o2)cc1 | 10 | 10 | 0 | 0 | . | .
CCOC(=O)N1CCN(S(=O)(=O)c2cc(C(=O)O)ccc2F)CC1 | 1 | -6 | 0 | 5.8* | 0 | 13
CC(C)CNC(=O)C1=CC(c2ccc(F)cc2)=NS(=O)(=O)N1C | 2 | -8 | 0 | 7.5* | 0 | -8
COc1cc(NC(=O)C2CCN(c3ccc(Nc4cc(OC)c(OC)c(OC)c4)nn3)CC2)cc(OC)c1OC | 7 | -7 | 0 | 7.8* | -1 | -4
